The text below walks through data of PubChem BioAssay (NCI).

Among the test systems are EKVX NSCLC; SN12C renal; UO-31 renal; TK-10 renal; ACHN renal; CAKI-1 renal; A498 renal; CCRF-CEM leukemia; MOLT-4 leukemia; SR leukemia.
Common to all, as to assay: NCI-60 one-dose screen, 48 h (100 = growth as untreated, 0 = no growth, -100 = all killed)
Common to all, as to details: 10 µM unless noted

This is part of a sample that, as a whole, favours compounds with a hit. Of some 83,000 tested, about 20% had one in any assay.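 For each line, cells grew in 96-well plates with the test compound present at a single concentration for 48 hours.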 Values without a mark were called inactive. The source made the active and inactive calls. How the source made its calls: active means growth percent below 10; inactive means the rest.

For the molecule `CN(CC(=O)N(Cc1ccc(C2CCCCC2)cc1)c1ccc(C(=O)O)cc1)S(=O)(=O)c1c(F)c(F)c(F)c(F)c1F`, the growth in the test with EKVX NSCLC is 92.1%; with SN12C renal, 19%; with UO-31 renal, 81.2%; in the test with TK-10 renal, 102%; in the test on ACHN renal it was 68.7%; in the test with CAKI-1 renal, 89.9%. Also, the growth with A498 renal is 93.4%; in the test on CCRF-CEM leukemia, -28.2% (active); in the test on MOLT-4 leukemia, -15.9% (active); with SR leukemia it was -22.1% (active).

Regarding `O=C1C(=O)c2ccc(Br)cc2-c2cc(Br)ccc21`, the growth is 99.8% in the test with EKVX NSCLC; 34.1% in the test with SN12C renal; 48.4% with UO-31 renal; 114% with TK-10 renal; 39% in the test on ACHN renal; 58.1% with CAKI-1 renal. Also, the growth in the test on A498 renal was 115%; in the test on CCRF-CEM leukemia, 10.1%; in the test with MOLT-4 leukemia it was -31.4% (active); in the test with SR leukemia, 4.99% (active).

Consider `C[C@]12C[C@H](O)[C@H]3[C@@H](CCC4=CC(=O)CC[C@@]43C)[C@@H]1CC[C@@H]2C(=O)CO`, for which the growth is 80.7% in the test on EKVX NSCLC; 79.9% in the test on SN12C renal; 89.6% with UO-31 renal; 108% with TK-10 renal; 95.8% with ACHN renal; 101% in the test on CAKI-1 renal. The growth is 43.5% in the test with A498 renal, 78.1% in the test on CCRF-CEM leukemia, 116% in the test on MOLT-4 leukemia and 111% in the test with SR leukemia.

On to `CCN(CC)CCOc1ccccc1-n1c(C)ccc1-c1ccccc1`, for which the growth was 83.8% in the test on EKVX NSCLC; 91.7% in the test on SN12C renal; 55.2% with UO-31 renal; 85.2% in the test on TK-10 renal; 105% with ACHN renal; 85.1% with CAKI-1 renal. Further, the growth is 65.1% with A498 renal, 28.1% in the test with CCRF-CEM leukemia, -35.2% (active) with MOLT-4 leukemia and -29.4% (active) in the test with SR leukemia.

On to `COc1ccc(C2=NN(C(C)=O)C(c3cc(OC)c(OC)c(OC)c3)C2)cc1` (stereo not given), for which the growth with EKVX NSCLC is 95.2%; with SN12C renal, 109%; in the test with UO-31 renal, 80%; with TK-10 renal, 152%; with ACHN renal it was 104%; in the test with CAKI-1 renal it was 100%. Also, the growth is 96.5% in the test on A498 renal, 75.5% with CCRF-CEM leukemia, 118% in the test with MOLT-4 leukemia and -9.78% (active) with SR leukemia.
